Bioassay records as filed in PubChem BioAssay.
Pf growth 96h – inhibits malaria parasite growth, 96 h; P. falciparum luciferase reporter growth, 96 h; AID 504834; Potency, µM (series often up to 28.7 µM), without a hit: at the top dose activity change, negative = inhibition, usual class: inhibitors; 6.9% of 320,000 active; also: potency is read from the fitted curve at half-maximal effect; % is scaled to controls: 0 for no effect and ±100 for the full control effect
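P. falciparum expressing integrated firefly luciferase, in erythrocytes at 2% hematocrit, 0.05% parasitemia, incubated with compounds 96 h at 37 C, 5% CO2. Growth inhibition read as loss of luminescence; two-generation exposure targets delayed-death apicoplast inhibitors.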
NS1 inh – influenza NS1 inhibition | 0.4% of 270,000 active | Potency, µM (top dose mostly 46.1 µM), inactives show at the highest dose activity, positive = more growth; calls by dose curve; also: potency is read from the fitted curve at half-maximal effect; actives are rising curves; nearly all actives have a fitted effect of over 50% in size
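Recovery from NS1-induced slow growth read by OD600 in budding yeast switched to galactose assay medium (pH 6.0, -URA) at 1:100 dilution. Compound 23 nl per well; the matching strain lacking NS1 serves as control.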
Sm TGR block – blocks Schistosoma mansoni thioredoxin glutathione reductase; Q962Y6; purified TGR, DTNB reduction, TNB absorbance 405 nm; Potency, µM (titrated, usually from 114 µM), for the others: top-dose activity change, negative = inhibition, actives largely listed as inhibitors; 3% of 360,000 active; AID 485364; also: potency is read from the fitted curve at half-maximal effect; % is scaled to controls: 0 for no effect and ±100 for the full control effect; nearly all actives have a fitted effect of over 60% in size
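Kinetic colorimetric format: TGR-catalysed, NADPH-driven DTNB reduction monitored via TNB absorbance. Enzyme dispensed at 20 nM; compound exposure 15 min at room temperature before reaction start.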
Cycloheximide cs – counter-screen for Shiga toxin inhibitors: cycloheximide protein synthesis inhibition. 12% of 300,000 active. cell reporter, cycloheximide protein synthesis inhibition counterscreen. AID 2314. max response, %; in the data active = max response mostly above about 13%, no sharp cut-off; inactive = mostly below about 14%; also: read at 38.3 µM for the half of the compounds with a filed dose; 0% is about no effect
Shiga toxin inh – blocks Shiga toxin action in Vero cells; Vero cells, Shiga toxin protein synthesis inhibition reporter; inhibition, % at 38.7 µM; 9.2% of 290,000 active; AID 2315; in the data active = inhibition mostly above about 28%, no sharp cut-off; inactive = mostly below about 43%; also: 0% is about no effect
Pf growth 48h – inhibits P. falciparum growth in the first generation, 48 h; Potency, µM (series often up to 28.7 µM), without a hit: at the top dose activity change, negative = inhibition, hits mostly inhibitors; 5.9% of 310,000 active; AID 504832; P. falciparum luciferase growth in erythrocytes, 48 h; also: potency is read from the fitted curve at half-maximal effect; % is scaled to controls: 0 for no effect and ±100 for the full control effect
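Luciferase-expressing P. falciparum in infected erythrocytes (2% hematocrit, 0.1% parasitemia final) in RPMI 1640/0.5% Albumax were exposed to compound for 48 hours at 37 C, 5% CO2; growth read as luminescence.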
Flu NS1 inh – validation of influenza NS1 protein function inhibitors. shares compounds with NS1 inh. influenza NS1 function cell assay, 15-point titration. activity change, negative = inhibition, % at 32.9 µM. 1,400 tested, under 10 active; calls by dose curve; also: 0% is about no effect
PR8 titer – reduces influenza A/PR/8/34 replication in MDCK cells. shares compounds with NS1 inh. MDCK infected influenza A/PR/8/34, virus titer TCID50; active compounds read low. virus titer (log TCID50), log10 TCID50 at 5 µM. 30% of 95 active; call rule not given here
Starred values were filed as active, the others as inactive; ? = inconclusive; nt = no result given; + = active, no number; [ ] = dose if it differs, or a comment. Sampled rows, rich in hits. Any-hit rate of the full collection: about 21%. Unless noted, calls follow the shape of the dose curve; as a rule, active = well fitted curve in the direction sought with a large enough effect; inconclusive = small, poorly fitted or top-dose-only effect, or another doubt; inactive = no such curve, though single readings can be large; an effect the other way counts as inactive or inconclusive.

SMILES	Pf growth 96h	NS1 inh	Sm TGR block	Cycloheximide cs	Shiga toxin inh	Pf growth 48h	Flu NS1 inh	others
COC(=O)c1cnn2c(C)c(Cc3c(C)cc(C)cc3C)c(C)nc12	nt	nt	3%	nt	nt	nt	nt
COC(=O)c1cc(NC(=O)Cn2nc(-c3ccc(C)c(C)c3)ccc2=O)cc(C(=O)OC)c1	nt	nt	-1%	nt	nt	nt	nt
Cc1onc(-c2ccccc2)c1C(=O)Nc1cccnc1	?	6.3µM*	-8%	7	-18	1%	2
O=C(CN1CCN(CC(=O)Nc2ccccc2Cl)CC1)NCC1(N2CCCCC2)CCCCC1	?	nt	-2%	nt	nt	?	nt
Cc1cccc(C(=O)NN2C(=O)C3C(c4ccccc4)C=CC(c4ccccc4)C3C2=O)c1 (centres undefined)	38%	3.2µM*	-7%	-5	-3	18%	-1
FC(F)(F)c1cccc(NC(=S)NC2CCCC2)c1	6%	-41%	-19%	-2	4	?	nt
O=[N+]([O-])c1ccc(CSc2ccc(S(=O)(=O)N3CCOCC3)cn2)cc1	?	nt	13%	nt	nt	?	nt
CCOc1ccc2nc(Cl)c(C3CC(c4ccco4)=NN3S(=O)(=O)c3ccccc3)cc2c1 (centres undefined)	7.4µM*	10µM*	-11%	-2	+	?	-19
CN1CCN(CCCNC(=O)c2ccc3c(c2)N(Cc2ccc(F)cc2)CCS3)CC1	10µM*	2.8µM*	-15%	-9	-21	?	-5
COc1ccc(S(=O)(=O)N2CCCC(C(=O)NCc3ccc(F)cc3)C2)cc1 (centres undefined)	2%	-15%	4%	-6	13	1%	nt
Cc1cc(C)n2nc(CNS(=O)(=O)c3cccc([N+](=O)[O-])c3)nc2n1	-6%	6%	0%	0	11	30%	nt
COC(=O)c1sc2ccccc2c1S(=O)(=O)N1CCN(c2ccc(C(C)=O)cc2)CC1	nt	nt	-2%	nt	nt	nt	nt
Cc1cccc(C(OC(=O)c2ccco2)C(=O)NCc2ccccc2)n1 (centres undefined)	9%	-3%	-18%	-2	2	-7%	nt
CC(C1CC1)N(C(=O)NC1CCS(=O)(=O)C1)c1ccccc1 (centres undefined)	-8%[5.75 µM]	?	-7%	-1	-3	-3%	9
Cc1cc(C)c(NC(=O)CSc2nc3ccccc3c3nc(-c4ccccc4)nn23)c(C)c1	nt	nt	0%	nt	nt	nt	nt
CCOC(=O)c1ccc(C(=O)OCC)c(NC(=S)Nc2ccc([N+](=O)[O-])cc2OC)c1	2.9µM*	5µM*	-15%	69*	67*	34%	?
Cc1ccc(NC(=O)CN2CCOCC2)cc1Cl	21%	1%	-16%	-3	6	nt	nt
Cc1ccc(-n2ncc3c2CCCC3NC(=O)CCc2c(C)noc2C)cc1C (centres undefined)	?	4%	5%	12	-3	-11%	nt
COCCNC(=O)C(=O)N/N=C(\C)CC(=O)Nc1ccc2c(c1)OCO2	-16%	nt	?	12	5	0%	nt
COc1ccc2cc(C3C(C#N)=C(N)OC(C)=C3C(C)=O)c(Cl)nc2c1 (centres undefined)	-3%	5%	-3%	8	38	24%	nt
CCOc1cc(-c2c(C#N)c(=O)[nH]c3c2c(C)nn3-c2ccc(F)cc2)ccc1O	-3%[5.75 µM]	7.9µM*	1%	5	-10	-6%	26	PR8 titer=4*
CCOC(=O)c1cnc2cc(C(F)(F)F)ccc2c1N1CCN(c2cccc(Cl)c2)CC1	nt	nt	23%	nt	nt	nt	nt
CSCCC(NS(=O)(=O)c1ccc2c(c1)oc(=O)n2C)C(=O)NCCc1ccc(C)cc1 (centres undefined)	nt	nt	3%	nt	nt	nt	nt
COc1ccc2c(c1)c1c(c(=O)n(-c3cccc(C)c3)c(=O)n1CC(=O)N1CCCC1)n2C	nt	nt	1%	nt	nt	nt	nt
Cc1ccc(NC(=O)COC(=O)c2ccc3c(c2)OCCO3)cc1S(=O)(=O)N1CCOCC1	-20%	nt	-4%	27	3	-9%	nt
SMILES	Pf growth 96h	NS1 inh	Sm TGR block	Cycloheximide cs	Shiga toxin inh	Pf growth 48h	Flu NS1 inh	others
CCOC(=O)c1sc(N=Nc2c(O)[nH]c(=O)[nH]c2=O)c(C(=O)OCC)c1C	-6%	29%	0%	1	-3	25%	nt
O=C(COc1ccc(Cl)cc1)NNC(=S)NCc1ccccc1	27%	5.6µM*	6%	0	-4	?	?
O=C(Nc1cccc(-c2cccc(Cl)c2)c1)C1CCN(Cc2ccccn2)CC1	5%	-8%	?	-5	4	?	nt
CC(C)(C)NC(=O)NC(=O)CN1CCN(c2cccc(Cl)c2)CC1	?	7.9µM*	7%	1	-2	?	-26	PR8 titer=8.3
CN1CCN(C2=Nc3ccccc3Oc3ccc(Cl)cc32)CC1	-44%	?	-9%	-4	-12	?	-21	PR8 titer=7.3*
O=C(c1ccc(C(F)(F)F)cc1)N1CCC(=O)N(C(COCc2ccc(C(F)(F)F)cc2)Cc2ccccc2)CC1 (centres undefined)	9.3µM*	?	-3%	15	22	?	-18
NC(Cc1cc(O)c(O)cc1O)C(=O)O (centres undefined)	15%	8.9µM*	16µM*	nt	nt	0%	-14
Cn1c(=O)n(-c2ccccc2)c(=O)c2c3c(sc21)COC(C)(C)C3	nt	8.9µM*	0%	1	-7	8%	9
NC(=O)NC(=O)COC(=O)c1ccc(Cl)c(S(=O)(=O)N(Cc2ccccc2)c2ccc(Cl)cc2)c1	0%	11µM*	7%	-4	5	?	-20
COc1ccc(C(=O)CC(=O)C(=O)Nc2ccccc2OC)cc1	40%	-45%	-19%	7	27	nt	nt
COc1ccc(/C=C(/NC(=O)c2ccc(OC)c(OC)c2)C(=O)NCCc2c[nH]c3ccccc23)cc1	?	7.9µM*	-2%	5	-10	?	4
O=C(c1ccc(Cl)c(Cl)c1)N1CCC(=O)N(C(COCc2cccc(Cl)c2)Cc2ccccc2)CC1 (centres undefined)	-103%	22µM*	-4%	-5	-14	-69%	1
